In PubChem BioAssay (NCATS):
Records with an inconclusive call do not appear. Entries that show only a call come without a potency. Activity calls are given as the source filed them. Unless noted, calls follow the shape of the dose curve; as a rule, active = well fitted curve in the direction sought with a large enough effect; inconclusive = small, poorly fitted or top-dose-only effect, or another doubt; inactive = no such curve, though single readings can be large; an effect the other way counts as inactive or inconclusive.

Experiments:
[1] = qHTS Assay for Identification of Small Molecule Agonists for Thrombopoietin (TPO) Signaling Pathway (AID 917); conditions: TPO signaling pathway reporter cells, agonist qHTS, stimulated with TPO at its EC50; series mostly up to 38.5 µM
Method in brief: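 We measured Glycoprotein IIb promoter–luciferase output in IL-3-starved Ba/F3 murine cells expressing the human TPO receptor after 24 hrs at 37 C with compounds and 26 pM TPO.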

[2] = target: Pyruvate kinase (Leishmania mexicana) (UniProt Q27686); experiment: qHTS Validation Assay for Inhibitors of Leishmania Mexicana Pyruvate Kinase (AID 945); conditions: purified L. mexicana pyruvate kinase, enzyme activity, E451W mutant enzyme; series mostly up to 57.5 µM
Method in brief: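 Substrate mix (0.5 mM PEP, 0.1 mM ADP, 7 mM MgCl2, 50 mM KCl, pH 7.2 imidazole) received compound by pin tool, then 0.2 nM LmPYK E451W. After 1 h at room temperature, PKLight was added and luminescence measured.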

[3] = target: Pyruvate kinase PKM (Homo sapiens) (UniProt P14618); experiment: qHTS Assay for Activators of Human Muscle Pyruvate Kinase (AID 954; active = well fitted curve in the direction sought with a large enough effect, not every such curve was filed as active); conditions: purified human muscle pyruvate kinase, luciferase-coupled luminescence, 1 h; series mostly up to 57.5 µM
Method in brief: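 Purified human PKM2 (0.1 nM) with 0.5 mM PEP (Km) and 0.1 mM ADP in 50 mM imidazole pH 7.2, KCl, MgCl2, 1 h at room temperature; ATP formed read by coupled luciferase luminescence. Normalized to no-enzyme/110 uM thiadiazolimine inhibition; 0.3 nM enzyme column for activation.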

[4] = target: Muscarinic acetylcholine receptor M1 (Rattus norvegicus) (UniProt P08482); experiment: qHTS Assay for Antagonists of Acetylcholine Muscarinic M1 Receptor: Kinetic Measurement of Intracellular Calcium Response (AID 943); conditions: M1-expressing cells, kinetic intracellular calcium fluorescence; series mostly up to 35.3 µM; also: nearly all actives have a fitted effect of over 75% in size; also: potency is read from the fitted curve at half-maximal effect
Method in brief: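 CHO cells expressing rat M1 receptor, Fluo-4 loaded, preincubated 10 min with compound, then stimulated with EC80 carbachol (100 nM final). Kinetic calcium fluorescence over 4 min; response taken as peak over basal signal.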

[5] = target: Muscarinic acetylcholine receptor M1 (Rattus norvegicus) (UniProt P08482); experiment: qHTS Assay for Antagonists of Acetylcholine Muscarinic M1 Receptor: Measurement of IP-One Response (AID 944); conditions: CHO-M1 cells, IP-One HTRF, antagonist mode; series mostly up to 46.1 µM; also: nearly all actives have a fitted effect of over 75% in size; also: potency is read from the fitted curve at half-maximal effect
Method in brief: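 CHO cells stably expressing rat M1, pretreated 10 min with compound, then stimulated 30 min with carbachol at EC80 (200 nM) in LiCl-containing buffer pH 7.4; IP1 accumulation read by HTRF competition (665/620 nm).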

[6] = qHTS Assay for Identification of Small Molecule Antagonists for Thrombopoietin (TPO) Signaling Pathway (AID 918); conditions: TPO-dependent cell signaling reporter, antagonist mode; also: potency is read from the fitted curve at half-maximal effect; nearly all actives have a fitted effect of over 60% in size
Method in brief: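 Murine Ba/F3 cells expressing human TPO receptor and a Glycoprotein IIb promoter-luciferase reporter, IL-3-starved overnight, treated with compound plus TPO at EC50 (26 pM final). After 24 h at 37 C, luminescence read to detect inhibitors.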

Pyruvate kinase PKM (Homo sapiens), sequence (P14618 whole entry, looked up): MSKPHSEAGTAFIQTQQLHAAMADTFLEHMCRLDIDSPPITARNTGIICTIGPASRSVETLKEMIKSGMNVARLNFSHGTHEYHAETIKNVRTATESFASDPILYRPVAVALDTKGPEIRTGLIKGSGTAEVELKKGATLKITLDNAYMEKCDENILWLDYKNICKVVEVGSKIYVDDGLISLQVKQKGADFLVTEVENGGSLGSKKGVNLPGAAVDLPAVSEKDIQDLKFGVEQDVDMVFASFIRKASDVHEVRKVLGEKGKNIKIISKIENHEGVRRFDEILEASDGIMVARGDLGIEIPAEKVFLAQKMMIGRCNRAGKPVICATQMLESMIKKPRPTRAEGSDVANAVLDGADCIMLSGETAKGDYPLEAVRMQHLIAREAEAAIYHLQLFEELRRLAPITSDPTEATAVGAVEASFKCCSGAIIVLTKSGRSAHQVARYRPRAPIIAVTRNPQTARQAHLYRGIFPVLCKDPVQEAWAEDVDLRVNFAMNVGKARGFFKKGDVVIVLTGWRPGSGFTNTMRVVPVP
Pyruvate kinase (Leishmania mexicana), sequence (Q27686 2-499 E452W): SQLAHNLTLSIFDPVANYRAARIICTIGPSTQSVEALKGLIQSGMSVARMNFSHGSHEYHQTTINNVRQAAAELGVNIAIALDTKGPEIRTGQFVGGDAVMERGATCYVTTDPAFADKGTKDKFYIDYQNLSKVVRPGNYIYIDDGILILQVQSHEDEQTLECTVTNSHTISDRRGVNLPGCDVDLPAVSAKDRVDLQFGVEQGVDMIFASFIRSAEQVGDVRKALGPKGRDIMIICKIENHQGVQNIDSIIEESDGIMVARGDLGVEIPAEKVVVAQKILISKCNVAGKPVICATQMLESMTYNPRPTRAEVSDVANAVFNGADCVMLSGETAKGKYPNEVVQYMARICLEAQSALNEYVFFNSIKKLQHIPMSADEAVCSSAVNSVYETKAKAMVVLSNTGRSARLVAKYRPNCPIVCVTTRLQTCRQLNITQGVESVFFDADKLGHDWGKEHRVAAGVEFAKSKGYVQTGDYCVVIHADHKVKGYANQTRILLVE
Muscarinic acetylcholine receptor M1 (Rattus norvegicus), sequence (P08482 whole entry, looked up): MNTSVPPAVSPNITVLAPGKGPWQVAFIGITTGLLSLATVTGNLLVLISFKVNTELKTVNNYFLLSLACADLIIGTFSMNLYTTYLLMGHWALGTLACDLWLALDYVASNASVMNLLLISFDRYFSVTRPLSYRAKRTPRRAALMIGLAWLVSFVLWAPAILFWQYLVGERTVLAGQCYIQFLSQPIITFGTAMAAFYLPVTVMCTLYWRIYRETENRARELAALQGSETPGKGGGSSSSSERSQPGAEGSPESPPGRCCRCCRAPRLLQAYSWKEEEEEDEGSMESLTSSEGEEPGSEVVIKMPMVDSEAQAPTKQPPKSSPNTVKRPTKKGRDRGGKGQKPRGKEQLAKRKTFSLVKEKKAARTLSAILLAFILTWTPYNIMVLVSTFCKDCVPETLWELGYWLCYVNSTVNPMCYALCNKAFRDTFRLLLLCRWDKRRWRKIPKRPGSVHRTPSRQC

| Structure (SMILES) | Potency [1] | Potency [2] | outcome [3] | Potency [4] | Potency [5] | Potency [6] |
| --- | --- | --- | --- | --- | --- | --- |
| Fc1ccc(CN(C2=NCCN2)c2c(Cl)cccc2Cl)cc1 | inactive | inactive | inactive | – | – | – |
| COc1ccccc1N1CCN(CCCCN2C(=O)c3ccccc3C2=O)CC1 | inactive | inactive | inactive | – | – | – |
| CC[C@@H]1Cc2cc(O)ccc2C2=C1c1ccc(O)cc1C[C@H]2CC | – | inactive | inactive | 12.6 µM (active) | – | – |
| Nc1ccc2c3c(cccc13)C(=O)NC2=O | inactive | inactive | inactive | – | – | – |
| CCCCOC(=O)NS(=O)(=O)c1sc(CC(C)C)cc1-c1ccc(Cn2c(CC)nc3c(C)cc(C)nc32)cc1 | – | inactive | inactive | – | inactive | – |
| CN1CCN(c2nc3cc(C(F)(F)F)ccc3n3cccc23)CC1 | – | inactive | inactive | inactive | inactive | – |
| CC(C)(C)c1cc(/C=C(\C#N)C(N)=S)cc(C(C)(C)C)c1O | – | inactive | inactive | – | – | – |
| O=c1oc(Cl)c(Cl)c2ccccc12 | – | inactive | inactive | inactive | inactive | – |
| CCCOC(=O)c1c(-c2ccccc2)nc(CC)c(C(=O)SCC)c1CCC | inactive | inactive | inactive | – | inactive | – |
| COc1ccc(NC(=O)c2ccc(-c3ccc(-c4noc(C)n4)cc3C)cc2)cc1N1CCN(C)CC1 | – | inactive | inactive | – | – | 10 µM (active) |
| O=c1ccc2c(OCCCCc3ccccc3)c3ccoc3cc2o1 | inactive | inactive | inactive | – | – | – |
| CCN(CC)CCCCCCCCOC(=O)c1cc(OC)c(OC)c(OC)c1 | – | inactive | inactive | 2.82 µM (active) | 2.82 µM (active) | – |
| CCCCCCCC/C=C\CCCCCCCC(=O)NCCc1ccc(O)c(O)c1 | – | inactive | inactive | inactive | inactive | – |
